Binding signal data for one sequence are collected here from article PMC7862700, “An all-to-all approach to the identification of sequence-specific readers for epigenetic DNA modifications on cytosine”.

Holding throughout (test): DAPPL (digital affinity profiling via proximity ligation, sequencing); 10 mM Tris-HCl pH 7.5, 50 mM NaCl, 1 mM DTT, 4% glycerol, room temperature, 30 min; GST-TFs on glutathione beads, 16-mer random dsDNA library, 0.1% formaldehyde crosslink after washing; high values mean tight binding
One assay deals with T1, FEV (Homo sapiens, UniProt Q99581 1-238).
T1 sequence: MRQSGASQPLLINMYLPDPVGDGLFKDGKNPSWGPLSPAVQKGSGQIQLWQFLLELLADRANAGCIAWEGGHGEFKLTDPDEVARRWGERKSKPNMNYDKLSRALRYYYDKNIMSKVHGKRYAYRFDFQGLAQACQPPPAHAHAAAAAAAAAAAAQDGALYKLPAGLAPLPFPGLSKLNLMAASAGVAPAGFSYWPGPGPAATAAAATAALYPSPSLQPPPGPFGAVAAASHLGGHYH
Particulars: protein: recombinant; tags: N-terminal GST; dsDNA, one strand shown. A digest of the protocol:
(§1)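 Binding signal is each hexamer's read frequency for a factor divided by its frequency in the tag-only sample. The factors were GST-fused human transcription factors from yeast, captured on glutathione beads, DNA-barcoded and pooled with that sample. Pools were incubated with 200 nmole of a random double-stranded 16-mer DNA library in Tris/NaCl/DTT/glycerol buffer at room temperature for 30 min, then washed, crosslinked with 0.1% formaldehyde, proximity-ligated with BsaI/T4 ligase (1 h, 37 °C), PCR-amplified and sequenced on an Illumina NextSeq500.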

For the next assay, the target named is ETV5 (Homo sapiens, UniProt P41161 1-510). The conditions noted are these: protein: recombinant; tags: N-terminal GST; dsDNA, one strand shown. A digest of the protocol:
as §1

The next assay concerns the target HSF1 (Homo sapiens, UniProt Q00613 1-529). Particulars: protein: recombinant; tags: N-terminal GST; chain copies: 3; dsDNA, one strand shown. A digest of the protocol:
as §1

Another assay addresses T2, SPIC (Homo sapiens, UniProt Q8N5J4 1-248).
T2 sequence: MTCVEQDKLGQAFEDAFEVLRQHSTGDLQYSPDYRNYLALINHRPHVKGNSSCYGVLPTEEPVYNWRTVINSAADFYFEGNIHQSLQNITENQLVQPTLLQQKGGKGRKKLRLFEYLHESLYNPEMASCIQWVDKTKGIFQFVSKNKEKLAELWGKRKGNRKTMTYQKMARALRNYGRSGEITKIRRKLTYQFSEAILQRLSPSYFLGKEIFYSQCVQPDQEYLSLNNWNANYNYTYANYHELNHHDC
The conditions noted are these: protein: recombinant; tags: N-terminal GST; dsDNA, one strand shown. A digest of the protocol: as §1

In the next assay the target is ELF4 (Homo sapiens, UniProt Q99607 1-663). The conditions noted are these: protein: recombinant; tags: N-terminal GST; dsDNA, one strand shown. A digest of the protocol:
as §1

The target of another assay is T3, ELK4 (Homo sapiens, UniProt P28324-2 1-405).
T3 sequence: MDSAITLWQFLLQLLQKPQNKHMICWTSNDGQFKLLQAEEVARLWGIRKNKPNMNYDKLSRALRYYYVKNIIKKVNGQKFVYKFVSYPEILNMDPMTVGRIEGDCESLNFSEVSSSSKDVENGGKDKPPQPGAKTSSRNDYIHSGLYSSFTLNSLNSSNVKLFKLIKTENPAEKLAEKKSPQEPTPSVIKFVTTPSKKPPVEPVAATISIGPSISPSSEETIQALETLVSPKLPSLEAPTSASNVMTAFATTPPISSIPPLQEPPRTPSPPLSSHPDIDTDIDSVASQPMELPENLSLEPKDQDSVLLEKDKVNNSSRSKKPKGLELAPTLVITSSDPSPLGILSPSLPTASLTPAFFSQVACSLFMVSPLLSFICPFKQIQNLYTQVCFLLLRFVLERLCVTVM
Particulars: protein: recombinant; tags: N-terminal GST; dsDNA, one strand shown. A digest of the protocol:
as §1

The next assay deals with T4, ETV2 (Homo sapiens, UniProt O00321 1-342).
T4 sequence: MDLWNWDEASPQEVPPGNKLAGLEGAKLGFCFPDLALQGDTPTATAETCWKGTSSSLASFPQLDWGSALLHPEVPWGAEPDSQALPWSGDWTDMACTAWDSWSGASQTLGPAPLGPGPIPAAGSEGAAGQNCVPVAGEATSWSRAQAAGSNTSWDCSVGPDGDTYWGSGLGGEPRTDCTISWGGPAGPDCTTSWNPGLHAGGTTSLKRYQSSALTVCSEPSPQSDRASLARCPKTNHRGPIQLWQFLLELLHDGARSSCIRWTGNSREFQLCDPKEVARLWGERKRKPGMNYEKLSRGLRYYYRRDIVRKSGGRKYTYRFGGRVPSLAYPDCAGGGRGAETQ
The conditions noted are these: protein: recombinant; tags: N-terminal GST; dsDNA, one strand shown. A digest of the protocol:
as §1

For a further assay, the target named is T5, ELF3 (Homo sapiens, UniProt P78545 1-371).
T5 sequence: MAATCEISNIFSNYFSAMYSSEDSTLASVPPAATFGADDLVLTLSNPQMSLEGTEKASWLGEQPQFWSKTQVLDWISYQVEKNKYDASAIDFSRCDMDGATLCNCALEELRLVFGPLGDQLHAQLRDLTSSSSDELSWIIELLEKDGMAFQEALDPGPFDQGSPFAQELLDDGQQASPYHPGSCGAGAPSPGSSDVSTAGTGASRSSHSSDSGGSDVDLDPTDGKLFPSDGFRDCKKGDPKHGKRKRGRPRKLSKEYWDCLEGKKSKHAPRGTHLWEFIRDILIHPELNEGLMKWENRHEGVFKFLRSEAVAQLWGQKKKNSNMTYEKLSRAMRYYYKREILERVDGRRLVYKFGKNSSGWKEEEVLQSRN
Particulars: protein: recombinant; tags: N-terminal GST; dsDNA, one strand shown. A digest of the protocol:
as §1

For another assay, the target named is CRX (Homo sapiens, UniProt O43186 1-299). Particulars: protein: recombinant; tags: N-terminal GST; dsDNA, one strand shown. A digest of the protocol: as §1
In another assay the target is ETV1 (Homo sapiens, UniProt P50549 1-477). The conditions noted are these: protein: recombinant; tags: N-terminal GST; dsDNA, one strand shown. A digest of the protocol: as §1
The target in a further assay is T6, ERF (Homo sapiens, UniProt P50548 1-548).
T6 sequence: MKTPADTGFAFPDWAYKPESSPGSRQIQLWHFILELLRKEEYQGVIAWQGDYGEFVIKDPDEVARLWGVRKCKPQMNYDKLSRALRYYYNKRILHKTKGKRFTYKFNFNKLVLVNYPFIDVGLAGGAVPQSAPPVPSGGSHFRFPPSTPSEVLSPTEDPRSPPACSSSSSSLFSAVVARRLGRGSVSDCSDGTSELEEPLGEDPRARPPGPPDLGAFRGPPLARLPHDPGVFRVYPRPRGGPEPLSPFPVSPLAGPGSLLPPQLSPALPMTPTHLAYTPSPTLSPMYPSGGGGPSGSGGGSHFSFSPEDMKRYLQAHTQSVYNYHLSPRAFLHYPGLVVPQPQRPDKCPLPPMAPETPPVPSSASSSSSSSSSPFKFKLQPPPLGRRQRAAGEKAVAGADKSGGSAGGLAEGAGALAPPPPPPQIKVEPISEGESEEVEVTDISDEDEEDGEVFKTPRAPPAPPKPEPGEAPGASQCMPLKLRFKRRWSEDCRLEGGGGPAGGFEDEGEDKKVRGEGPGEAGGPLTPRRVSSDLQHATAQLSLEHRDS
The conditions noted are these: protein: recombinant; tags: N-terminal GST; dsDNA, one strand shown. A digest of the protocol:
as §1

The target in another assay is T7, ETV3L (Homo sapiens, UniProt Q6ZN32 1-361).
T7 sequence: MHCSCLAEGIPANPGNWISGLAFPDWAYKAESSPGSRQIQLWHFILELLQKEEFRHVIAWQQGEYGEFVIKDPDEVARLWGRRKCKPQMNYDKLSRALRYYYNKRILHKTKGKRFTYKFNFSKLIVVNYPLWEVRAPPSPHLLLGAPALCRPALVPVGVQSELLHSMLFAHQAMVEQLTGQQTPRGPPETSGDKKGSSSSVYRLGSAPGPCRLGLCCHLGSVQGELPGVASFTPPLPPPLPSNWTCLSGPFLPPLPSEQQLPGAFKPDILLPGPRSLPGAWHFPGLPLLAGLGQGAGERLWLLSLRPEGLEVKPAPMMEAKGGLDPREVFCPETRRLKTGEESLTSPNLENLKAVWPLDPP
The conditions noted are these: protein: recombinant; tags: N-terminal GST; dsDNA, one strand shown. A digest of the protocol:
as §1

The target in a further assay is T8, ETS2 (Homo sapiens, UniProt P15036 1-469).
T8 sequence: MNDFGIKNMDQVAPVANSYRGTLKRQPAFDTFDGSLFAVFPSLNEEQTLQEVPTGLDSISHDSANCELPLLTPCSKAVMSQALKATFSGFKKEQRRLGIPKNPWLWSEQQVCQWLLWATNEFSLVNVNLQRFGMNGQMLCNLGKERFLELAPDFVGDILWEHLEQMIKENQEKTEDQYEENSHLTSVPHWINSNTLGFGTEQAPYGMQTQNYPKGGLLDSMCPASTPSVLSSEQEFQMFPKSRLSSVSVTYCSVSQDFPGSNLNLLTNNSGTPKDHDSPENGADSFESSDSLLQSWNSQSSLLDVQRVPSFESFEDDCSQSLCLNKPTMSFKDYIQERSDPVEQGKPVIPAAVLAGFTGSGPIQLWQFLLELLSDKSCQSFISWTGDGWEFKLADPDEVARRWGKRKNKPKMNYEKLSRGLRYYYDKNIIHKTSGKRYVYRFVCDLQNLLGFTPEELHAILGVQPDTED
Particulars: protein: recombinant; tags: N-terminal GST; dsDNA, one strand shown. A digest of the protocol: as §1

Another assay addresses T9, SPDEF (Homo sapiens, UniProt O95238 1-335).
T9 sequence: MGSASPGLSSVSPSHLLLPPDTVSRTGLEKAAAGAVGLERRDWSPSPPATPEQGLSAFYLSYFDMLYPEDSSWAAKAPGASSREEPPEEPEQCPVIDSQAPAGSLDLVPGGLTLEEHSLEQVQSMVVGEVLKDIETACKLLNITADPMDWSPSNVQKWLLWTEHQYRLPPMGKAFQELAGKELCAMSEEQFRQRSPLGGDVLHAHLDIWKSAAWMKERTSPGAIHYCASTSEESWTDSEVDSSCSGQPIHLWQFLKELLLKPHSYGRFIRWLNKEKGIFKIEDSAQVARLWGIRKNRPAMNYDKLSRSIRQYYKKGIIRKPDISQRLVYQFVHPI
Particulars: protein: recombinant; tags: N-terminal GST; dsDNA, one strand shown. A digest of the protocol:
as §1

A further assay concerns the target T10, ETV7 (Homo sapiens, UniProt Q9Y603 1-341).
T10 sequence: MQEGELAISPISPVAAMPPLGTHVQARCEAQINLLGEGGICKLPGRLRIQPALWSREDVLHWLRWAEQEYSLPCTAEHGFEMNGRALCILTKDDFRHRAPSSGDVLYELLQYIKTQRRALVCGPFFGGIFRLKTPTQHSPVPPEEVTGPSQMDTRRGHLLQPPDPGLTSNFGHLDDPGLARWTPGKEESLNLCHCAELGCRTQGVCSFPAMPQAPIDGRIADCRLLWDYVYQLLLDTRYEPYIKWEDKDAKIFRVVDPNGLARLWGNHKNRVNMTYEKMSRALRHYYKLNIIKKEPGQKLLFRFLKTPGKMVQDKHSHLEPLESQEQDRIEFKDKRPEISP
Particulars: protein: recombinant; tags: N-terminal GST; dsDNA, one strand shown. A digest of the protocol:
as §1

A further assay deals with T11, ELF5 (Homo sapiens, UniProt Q9UKW6-2 1-255).
T11 sequence: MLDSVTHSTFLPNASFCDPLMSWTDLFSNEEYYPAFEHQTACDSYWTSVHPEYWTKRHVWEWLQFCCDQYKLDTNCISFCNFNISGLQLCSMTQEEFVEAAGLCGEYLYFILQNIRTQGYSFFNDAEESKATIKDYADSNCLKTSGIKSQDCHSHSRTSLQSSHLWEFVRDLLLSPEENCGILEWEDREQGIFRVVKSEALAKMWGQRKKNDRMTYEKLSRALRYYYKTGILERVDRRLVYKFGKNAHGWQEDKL
The conditions noted are these: protein: recombinant; tags: N-terminal GST; dsDNA, one strand shown. A digest of the protocol:
as §1

Another assay addresses T12, ETV3 (Homo sapiens, UniProt P41162-2 1-143).
T12 sequence: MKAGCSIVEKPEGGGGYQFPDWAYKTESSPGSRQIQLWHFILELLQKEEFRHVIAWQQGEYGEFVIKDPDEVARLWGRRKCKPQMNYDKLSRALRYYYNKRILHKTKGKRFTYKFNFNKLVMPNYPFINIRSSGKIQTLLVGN
The conditions noted are these: protein: recombinant; tags: N-terminal GST; dsDNA, one strand shown. A digest of the protocol:
as §1

In a further assay the target is ETV6 (Homo sapiens, UniProt P41212 1-452). The conditions noted are these: protein: recombinant; tags: N-terminal GST; dsDNA, one strand shown. A digest of the protocol: as §1
Sequence of ETV6 (P41212 whole entry): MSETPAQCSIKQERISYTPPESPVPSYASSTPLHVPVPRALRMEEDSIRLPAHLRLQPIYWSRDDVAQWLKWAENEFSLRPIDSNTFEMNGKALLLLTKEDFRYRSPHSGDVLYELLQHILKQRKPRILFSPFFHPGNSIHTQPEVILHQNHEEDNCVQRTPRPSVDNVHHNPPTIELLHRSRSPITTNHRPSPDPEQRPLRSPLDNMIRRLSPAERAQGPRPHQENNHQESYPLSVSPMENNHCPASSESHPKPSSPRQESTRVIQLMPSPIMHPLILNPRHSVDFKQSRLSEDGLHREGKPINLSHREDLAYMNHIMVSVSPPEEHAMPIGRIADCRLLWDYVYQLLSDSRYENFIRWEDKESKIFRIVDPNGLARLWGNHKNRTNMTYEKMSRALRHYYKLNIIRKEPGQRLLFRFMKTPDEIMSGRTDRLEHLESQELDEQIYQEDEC

Sequence of ETV5 (P41161 whole entry): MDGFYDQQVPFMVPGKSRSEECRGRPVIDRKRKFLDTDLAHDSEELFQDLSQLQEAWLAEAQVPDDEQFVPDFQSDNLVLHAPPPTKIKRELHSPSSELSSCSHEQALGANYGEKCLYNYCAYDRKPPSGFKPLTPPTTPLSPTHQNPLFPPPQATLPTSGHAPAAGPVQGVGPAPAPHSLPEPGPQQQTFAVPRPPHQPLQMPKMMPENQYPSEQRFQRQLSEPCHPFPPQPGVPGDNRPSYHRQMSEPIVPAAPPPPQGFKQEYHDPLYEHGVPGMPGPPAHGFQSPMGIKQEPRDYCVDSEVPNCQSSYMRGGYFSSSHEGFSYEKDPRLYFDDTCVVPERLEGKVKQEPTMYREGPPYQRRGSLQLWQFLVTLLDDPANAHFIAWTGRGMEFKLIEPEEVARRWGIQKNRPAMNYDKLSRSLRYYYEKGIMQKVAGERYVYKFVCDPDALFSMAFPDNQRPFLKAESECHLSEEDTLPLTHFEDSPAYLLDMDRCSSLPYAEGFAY
Sequence of ELF4 (Q99607 whole entry): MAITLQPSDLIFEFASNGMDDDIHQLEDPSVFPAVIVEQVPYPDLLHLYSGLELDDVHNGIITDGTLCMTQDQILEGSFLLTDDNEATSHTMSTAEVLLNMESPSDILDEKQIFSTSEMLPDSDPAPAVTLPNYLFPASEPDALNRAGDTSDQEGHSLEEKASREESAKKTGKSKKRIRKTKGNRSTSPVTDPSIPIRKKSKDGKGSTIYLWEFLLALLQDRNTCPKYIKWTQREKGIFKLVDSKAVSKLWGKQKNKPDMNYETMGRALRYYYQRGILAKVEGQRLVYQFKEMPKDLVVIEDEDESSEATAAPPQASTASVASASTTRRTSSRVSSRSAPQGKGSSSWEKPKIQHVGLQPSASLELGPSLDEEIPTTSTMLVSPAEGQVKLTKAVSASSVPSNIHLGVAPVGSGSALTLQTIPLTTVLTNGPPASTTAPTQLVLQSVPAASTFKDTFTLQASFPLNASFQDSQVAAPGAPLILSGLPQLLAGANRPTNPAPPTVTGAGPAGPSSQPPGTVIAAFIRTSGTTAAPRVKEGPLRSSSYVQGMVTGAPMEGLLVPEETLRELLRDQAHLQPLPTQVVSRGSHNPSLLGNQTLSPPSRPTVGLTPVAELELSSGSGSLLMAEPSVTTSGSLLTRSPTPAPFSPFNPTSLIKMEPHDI
Sequence of HSF1 (Q00613 whole entry): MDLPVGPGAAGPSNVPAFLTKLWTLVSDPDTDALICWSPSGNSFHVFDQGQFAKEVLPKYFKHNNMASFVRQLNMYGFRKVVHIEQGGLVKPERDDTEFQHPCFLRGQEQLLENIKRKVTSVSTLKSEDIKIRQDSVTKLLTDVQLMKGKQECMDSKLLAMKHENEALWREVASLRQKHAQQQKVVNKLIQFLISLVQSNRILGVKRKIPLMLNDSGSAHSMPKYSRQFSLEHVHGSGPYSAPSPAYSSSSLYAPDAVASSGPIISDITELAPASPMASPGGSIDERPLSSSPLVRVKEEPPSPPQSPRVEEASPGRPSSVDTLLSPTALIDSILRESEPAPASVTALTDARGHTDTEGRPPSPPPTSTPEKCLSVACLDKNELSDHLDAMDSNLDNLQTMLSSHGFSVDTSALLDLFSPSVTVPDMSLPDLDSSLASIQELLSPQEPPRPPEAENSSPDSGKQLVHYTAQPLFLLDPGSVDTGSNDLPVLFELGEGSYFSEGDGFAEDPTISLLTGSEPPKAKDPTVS
Sequence of ETV1 (P50549 whole entry): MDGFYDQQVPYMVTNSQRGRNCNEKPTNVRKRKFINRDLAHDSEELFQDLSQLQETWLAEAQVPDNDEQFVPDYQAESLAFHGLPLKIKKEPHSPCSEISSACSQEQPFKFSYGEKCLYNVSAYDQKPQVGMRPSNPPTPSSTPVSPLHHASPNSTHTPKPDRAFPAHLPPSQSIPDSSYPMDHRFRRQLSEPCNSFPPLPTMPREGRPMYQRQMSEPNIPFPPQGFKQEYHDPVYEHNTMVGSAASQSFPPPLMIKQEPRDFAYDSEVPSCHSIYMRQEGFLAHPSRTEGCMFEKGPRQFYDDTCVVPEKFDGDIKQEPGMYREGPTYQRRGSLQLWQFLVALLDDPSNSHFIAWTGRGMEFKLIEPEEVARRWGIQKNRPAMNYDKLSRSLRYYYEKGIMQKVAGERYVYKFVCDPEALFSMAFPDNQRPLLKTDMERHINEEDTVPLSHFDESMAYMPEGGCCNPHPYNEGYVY
Sequence of CRX (O43186 whole entry): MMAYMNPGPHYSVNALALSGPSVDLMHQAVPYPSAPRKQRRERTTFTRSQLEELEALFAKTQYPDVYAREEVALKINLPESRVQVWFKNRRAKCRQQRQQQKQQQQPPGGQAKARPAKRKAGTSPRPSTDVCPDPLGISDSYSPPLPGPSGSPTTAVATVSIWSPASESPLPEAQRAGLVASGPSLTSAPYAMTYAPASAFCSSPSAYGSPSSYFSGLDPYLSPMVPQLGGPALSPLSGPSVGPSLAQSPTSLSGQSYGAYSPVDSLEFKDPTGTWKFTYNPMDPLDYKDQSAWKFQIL

As to TTATTG, the binding signal was 1.28 fold enrichment (6-mer frequency, TF over GST control) with FEV; 1.32 fold enrichment (6-mer frequency, TF over GST control) in the assay with ETV5; 1.71 fold enrichment (6-mer frequency, TF over GST control) in the assay with HSF1; 1.29 fold enrichment (6-mer frequency, TF over GST control) with SPIC; 1.36 fold enrichment (6-mer frequency, TF over GST control) in the assay with ELF4; 1.43 fold enrichment (6-mer frequency, TF over GST control) in the assay with ELK4. Moreover, the binding signal with ETV2 was 1.33 fold enrichment (6-mer frequency, TF over GST control); with ELF3 it was 1.35 fold enrichment (6-mer frequency, TF over GST control); with CRX it was 2.35 fold enrichment (6-mer frequency, TF over GST control); with ETV1, 1.24 fold enrichment (6-mer frequency, TF over GST control); with ERF, 1.37 fold enrichment (6-mer frequency, TF over GST control); in the assay with ETV3L, 1.37 fold enrichment (6-mer frequency, TF over GST control). Further, the binding signal was 1.27 fold enrichment (6-mer frequency, TF over GST control) with ETS2; 1.21 fold enrichment (6-mer frequency, TF over GST control) with SPDEF; 1.4 fold enrichment (6-mer frequency, TF over GST control) with ETV7; 1.2 fold enrichment (6-mer frequency, TF over GST control) with ELF5; 1.34 fold enrichment (6-mer frequency, TF over GST control) in the assay with ETV3; 1.27 fold enrichment (6-mer frequency, TF over GST control) in the assay with ETV6.
